Among all 220,000 compounds or so, about 8,200 (3.7%) were called active. This excerpt belongs to a sample that is enriched for actives. A number with no mark means an inactive call.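 The calls were made as follows: active = compounds that reduced the stress-induced luciferase reporter signal by more than about 70% of percent inhibition (limit read from the data); inactive = the rest.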

Results on 27 compounds are retold here after PubChem BioAssay AID2732 (Emory University Molecular Libraries Screening Center, 2010).

The test is described as follows: blockers of ER-stress CHOP reporter expression – cell-based, unfolded protein response, luciferase reporter, primary screen (AID 2732).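 Also: 0% = tunicamycin plus vehicle and 100% = wells without tunicamycin.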 The conditions noted are these: CHO-K1 CHOP-promoter luciferase, tunicamycin-induced, 15-18 h; at 10 µM; active compounds read high.
Turning to `COc1cc(/C=N\NC(=O)CNC(=O)c2cccc([N+](=O)[O-])c2)ccc1O`, the inhibition was 8.27%.

In the case of `O=c1c2ccccc2c(-c2ccccc2)nn1-c1ccccn1`, the inhibition is 38.6%. Consider `COc1ccc(CCN(C)CCN2C(=O)c3ccccc3C2=O)cc1OC`, for which the inhibition was -9.23%. As to `Cc1ccc(-n2[nH]c(C)c(/C=N/NC(=O)c3cccc([N+](=O)[O-])c3)c2=O)cc1C`, the inhibition is 85.8% (active). Take `COc1cccc(-c2cnc(OC(C)(C)C)nc2OC(C)(C)C)c1`: the inhibition is 91.8% (active). Regarding `Cc1ccccc1NC(=O)Nc1ccccc1N1CCCCC1`, the inhibition was 28.6%. With `COc1cc(/C=N\Nc2nc(-c3cccs3)c(NC(C)=O)s2)ccc1O` the figure was -7.52%; with `CCOC(=O)C1CCN(C(=O)Nc2cccc(OC)c2)CC1`, 6.27%.

In the case of `O=C(Nc1ccc(F)cc1F)N1CCCN(CCOc2ccccc2)CC1`, the inhibition was -11%. With `CSc1ccc(NC(=O)/C=C/C(=O)O)cc1` the figure was 6.47%; with `COc1cc(C=O)c(Br)cc1OCC(=O)NCc1ccccc1`, 18%.

For the compound `Cc1cc(=O)oc2cc(OCC(=O)Nc3nnc(C4CC4)s3)ccc12`, the inhibition is 1.52%. With `COCCNC(=S)N1CCN(C)CC1` the figure was -18.1%; with `C=C(C)Cn1c(C)cc(C)c(S(=O)(=O)c2ccccc2C)c1=O`, 72.7% (active). For `O=C(O)[C@@H]1CCCN1c1ncnc2sc3c(c12)CCC3`, the inhibition was -1.98%. As to `CCCCCCOC(=O)NCC(O)c1ccccc1` (configuration not stated), the inhibition is 1.35%. With `Cc1ccc(Cc2nc(-c3cccc(C)c3)no2)cc1`, the inhibition is 83.2% (active).

Regarding `CSCCC(NS(=O)(=O)c1ccc2c(c1)oc(=O)n2C)C(=O)NCc1ccccc1` (configuration not stated), the inhibition was 18.5%. Take `N#Cc1ccccc1NC(=O)COc1c(Br)cc(Br)c2cccnc12`: the inhibition is 88.1% (active). Consider `Cc1cccc(-n2c(N)c(C(=O)N3CCN(C)CC3)sc2=S)c1`, for which the inhibition is -3.45%. Under `CCCCn1c(=S)[nH]c2ccccc2c1=O` stands -18.6%; under `O=C(C1=C(O)C(=O)N(CCOCCO)C1c1ccccn1)c1cccs1` (configuration not stated), 8.68%.

In the case of `O=C(CNc1ccc(F)cc1F)NC(=O)NCc1ccco1`, the inhibition was 10.8%. As for `Cc1nc(C)c2c(c1C(F)(F)F)-c1ccccc1C2(F)F`, the inhibition was 84.7% (active).

In the case of `O=[N+]([O-])c1cc(Br)c(O)c(/C=N/Nc2nc3ccccc3s2)c1`, the inhibition is 17.5%. Under `O=C(N/N=C/c1ccccn1)c1ccc(S(=O)(=O)N2CCCCCC2)cc1` stands -0.54%; under `CC1(C)C2CCC1(C)C(OC(=O)CCn1ccnc1)C2` (configuration not stated), 4.53%.

Usually inhibition stands for the drop in the measured response relative to a control, in per cent.
